# In the library only some 2.8% were active in any assay of this set; here they are far more common.
# POLB inh – blocks human DNA polymerase beta activity; P06746; Pol beta primer extension/strand displacement, fluorescence kinetic; Potency, µM (series often up to 114 µM), inactives show top-dose activity change, negative = inhibition, usual class: inhibitors; actives 1.3% (n = 340,000); note: potency is the fitted concentration of half-maximal effect; % is set by controls: 0 for no effect and ±100 for the full control effect
#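 Reaction started by 50 nM substrate onto compound-treated Pol beta (10 nM, 15 min preincubation, room temperature); plates read at 0 min and 10 min. Normalized concentration-effect data fitted by four-parameter Hill equation.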
# POLK inh – DNA polymerase kappa (human) inhibition; Q9UBT6; purified Pol kappa, fluorescent DNA synthesis assay, 10 min; Potency, µM (series often up to 107 µM), for inactives: at the top dose activity, negative = inhibition, most hits filed as inhibitors; actives 0.53% (n = 400,000); note: potency is the fitted concentration of half-maximal effect; % is set by controls: 0 for no effect and ±100 for the full control effect
#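 First, compounds were pin-transferred onto 10 nM Pol kappa. After 15 min at room temperature, substrate was added to 50 nM final. Fluorescence was then measured kinetically at 0 and 10 min.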
# Pol eta inh – blocks human DNA polymerase eta activity; Q9Y253; recombinant Pol eta, fluorescent DNA replication assay; Potency, µM (top dose mostly 114 µM), for inactives: top-dose activity change, negative = inhibition, most hits filed as inhibitors; actives 1.2% (n = 390,000); note: potency is the fitted concentration of half-maximal effect; % is set by controls: 0 for no effect and ±100 for the full control effect
#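 Fluorescent replication assay: 50 nM final substrate added after a 15 min room-temperature compound preincubation with 10 nM enzyme. Signal taken at 0 min and again at 10 min.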
# Pol iota inh – blocks human DNA polymerase iota activity; Q9UNA4; Pol iota fluorescent replication assay, 10 min; Potency, µM (series often up to 115 µM), for inactives: at the highest dose activity, negative = inhibition, most hits filed as inhibitors; actives 1% (n = 390,000); note: potency is the fitted concentration of half-maximal effect
#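 Pol iota at 10 nM preincubated 15 min with compounds at room temperature; reaction started with fluorescent substrate, 50 nM final. Fluorescence read kinetically at 0 and 10 min; buffer-only wells as negative control.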
# WRN helicase inh – inhibitors of human WRN helicase | WRN helicase unwinding, fluorescent forked duplex, kinetic | actives 0.46% (n = 360,000) | AID 651768 | Q14191 | Potency, µM (highest dose often 114 µM), without a hit: at the highest dose activity change, negative = inhibition, usual class: inhibitors; note: potency is the fitted concentration of half-maximal effect; % is set by controls: 0 for no effect and ±100 for the full control effect; nearly all actives have a fitted effect of over 55% in size
#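 Primary qHTS, 1536-well format. 20 nM WRN + compound, 15 min RT; start with 100 nM forked fluorophore/quencher duplex, 2 mM ATP (final); kinetic read ex 525/em 598 nm.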
# PI5P4K alpha inh – PI5P4K alpha (human) kinase inhibition | PI5P4Kalpha enzyme, ADP-Glo luminescence, 60 min; hits give low values | max response, % | P48426 | actives 1.2% (n = 330,000); active = max response of -50% or lower; inconclusive = between -30% and -50%; inactive = -30% or higher; note: value at the top dose of about 77 µM; % is set by controls: 0 for no effect and ±100 for the full control effect
# Target sequence (P48426 whole entry, looked up): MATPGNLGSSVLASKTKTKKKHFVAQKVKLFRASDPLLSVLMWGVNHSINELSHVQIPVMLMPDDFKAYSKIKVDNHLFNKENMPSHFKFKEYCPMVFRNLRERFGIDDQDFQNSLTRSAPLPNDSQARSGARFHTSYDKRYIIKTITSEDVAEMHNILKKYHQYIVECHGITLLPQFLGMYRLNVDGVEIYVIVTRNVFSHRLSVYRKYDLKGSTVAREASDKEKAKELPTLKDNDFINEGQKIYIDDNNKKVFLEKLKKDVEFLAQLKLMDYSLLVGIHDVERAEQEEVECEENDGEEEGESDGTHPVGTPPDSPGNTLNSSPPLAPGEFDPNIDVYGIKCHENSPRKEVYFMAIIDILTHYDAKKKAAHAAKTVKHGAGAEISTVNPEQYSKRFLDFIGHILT
#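 PI5P4Kalpha ADP-Glo assay; 5 microM ATP final; 60 min RT reaction; HEPES pH 7.4/EGTA/CHAPS, 5% DMSO; controls lacking substrate or enzyme; luminescent end-point.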
# * = called active by the depositor; ? = inconclusive; . = not tested or not shown; ! = a repeat was not active; [ ] = dose if it differs, or a comment. Unless noted, calls come from the whole dose curve; as a rule, active = well fitted curve in the direction sought with a large enough effect; inconclusive = small, poorly fitted or top-dose-only effect, or another doubt; inactive = no such curve, though single readings can be large; an effect the other way counts as inactive or inconclusive.
SMILES,POLB inh,POLK inh,Pol eta inh,Pol iota inh,WRN helicase inh,PI5P4K alpha inh
O=C(NCC(c1ccc(F)cc1)N1CCOCC1)c1nn(-c2ccccc2)c(=O)c2ccccc12 (stereo unspecified),.,-22%,3%,2%,4%,5
CCN(c1ccc(N=Cc2c(O)n(Cc3ccc(OC)cc3)c(=O)c3ccccc23)cc1)C(C)C,1%,-8%,-6%,77%,40µM*,9
CCC(C(=O)NCCCN(CC)Cc1ccccc1)n1nc(C)c2sc3ccccc3c2c1=O (stereo unspecified),33%,-4%,-4%,9%,2%,10
CCNc1ncc2nc(CCc3ccccc3)c(=O)n(C[C@H]3CCCO3)c2n1,.,-7%[60.1 µM],.,.,.,.
O=c1oc(-c2ccc(O)c(O)c2)cc2cccc(O)c12,.,?,35µM*,?,?,-23
Nc1nc(N)c2[nH]c(=S)[nH]c2n1,.,-3%,1%,?,-21%,-52*
Cc1ccc(CNC(=O)C2CCN(c3ncnc4c3nc3n4CCCCC3)CC2)cc1,24%,0%,-13%,17%,.,.
NC(=O)c1cc(-c2csc(NCCc3ccccc3)n2)ccc1O,-9%,-4%,-4%,?,?,-19
CCN(CC)c1ccc(/C=C2\SC(N)=NC2=O)cc1,5%,-4%,-14%,16%,6%,-1
COc1ccc(OCC(=O)Nc2ccc3c(c2)nc(CCn2ccccc2=O)n3C)cc1,?,-31%,-5%,56µM*,6%[11.6 µM],-1
Cc1cccc(Nc2ncnc3ccc(Br)cc23)c1,-2%,-8%,-9%,-14%,6%,-15
O=C(CCN1CCN(c2ccccc2)CC1)N/N=C/c1ccc(O)c(O)c1O,2.8µM*,3.5µM*,22µM*,1.3µM*,40µM*,-69*
Nc1scc2c(C(=O)N/N=C/c3ccc(Cl)cc3)nn(-c3ccccc3)c(=O)c12,23%,?,-5%,6.3µM*,-8%[57.1 µM],.
Cc1ccc2oc(=O)c3cc(C(=O)N(Cc4ccccc4)C(C)C)sc3c2c1,7%,-5%,-23%,66%,.,.
Cc1cc(C(=O)CSc2nn3c(=O)c(C(C)(C)C)nnc3s2)c(C)n1C1CC1,-17%,0%,-13%,79µM*,4%[11.6 µM],-2
Cc1nc2ccccn2c1C(=O)N/N=C/c1ccc(CNC(=O)C(=O)Nc2ccccc2)o1,?,-20%,?,89µM*,-8%,?
O=C(c1ccccc1)c1ccc2nc(N3CCN(C(=O)c4ccco4)CC3)c3nncn3c2c1,12%,2%,-27%,79µM*,-12%,-17
Cc1ccc(CSc2nnc(SCC(=O)N/N=C/c3c[nH]c4ccccc34)s2)cc1,7.9µM*,-22%,?,3.5µM*,?,-27
C[n+]1c(/C=C/c2ccc3c(c2)OCO3)ccc2ccccc21,9%,-15%,8%,23%,4%,-3
COc1ccc(Cl)cc1-c1n[nH]c(=S)o1,13%,-14%,-4%,-3%,-10%,-75*
O=C(N/N=C/C=C/c1ccco1)c1cccc([N+](=O)[O-])c1,?,-14%,?,?,-19%,-18
COc1ccc(-c2csc(NC(=O)CSc3nc4ccccc4c(=O)[nH]3)n2)cc1,-29%,?,?,35µM*,-10%[11.6 µM],-20
CCn1c(=S)sc2c(=O)n(CC(=O)Nc3cccc(OC)c3)c(C)nc21,0%,1%,-11%,-2%,-2%,2
COc1cccc(NC(=O)C2CCN(C(=O)NC3CCCCC3)CC2)c1,21%,-17%,-15%,130%,-2%,5
O=c1oc(-c2ccccc2)nc2ccsc12,7%,-10%,?,20%,0%,-2
SMILES,POLB inh,POLK inh,Pol eta inh,Pol iota inh,WRN helicase inh,PI5P4K alpha inh
N#Cc1c(NC(=O)c2ccccc2)sc2c1CCCCC2,10%,-18%,-7%,8%,-6%,6
Cc1ccccc1CSCC(=O)NNC(=S)NCC1CCCO1 (stereo unspecified),?,-33%,-11%,89µM*,-25%,-3
CCS(=O)(=O)Nc1cccc(-c2cn3c(n2)SCC3)c1,17%,-3%,-18%,22%,-1%,-1
COC(=O)C1=C(C)N(CCCC(=O)O)C(=O)NC1c1cccc2ccccc12 (stereo unspecified),.,6%,2%,18%,-4%,-71*
COCCCNc1ncnc2c1nnn2C,-6%,-8%[60.1 µM],-12%,20%,.,.
CN1C(C(=O)Nc2ccccn2)=C(O)c2sc(Cl)cc2S1(=O)=O,?,-10%,0%,79µM*,-4%,-7
COC(=O)C(N)Cc1ccc(O)c(O)c1 (stereo unspecified),-18%,89µM*,6%,?,-9%,2
CC(=NO)c1ccc2c(c1)Cc1cc([N+](=O)[O-])ccc1-2,.,-13%,?,-5%,-26%,-70*
CCc1ccc2[nH]c(=O)c(CN(Cc3ccccc3)Cc3nnnn3Cc3ccco3)cc2c1,2%,-11%,-23%,?,-9%,6
O=c1cc(-c2ccc(O)cc2)oc2cc(O)cc(O)c12,-12%[57.1 µM],20µM*!,?,?,-7%,?
O=c1[nH]nc(-c2ccc(OCc3ccc(Cl)cc3Cl)cc2)o1,2%,-11%,2%,9%,-4%[57.1 µM],-2

# Screens (PubChem)
